Screening results from PubChem BioAssay.
A selection: hits, their analogues and other compounds. The true share with any hit is near 4.7%.
SKKanGAS inh: S. pyogenes SKKanGAS growth inhibitors in kanamycin, primary screen, streptokinase expression inhibitor project, SKKanGAS strain, BacTiter-Glo luminescence | 6 h | AID 1662, 2009 | inhibition, % at 7.5 µM | 300,000 tested, 1.3% active;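 active = mean replicate score, as percent of positive control median, at least 50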;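 note: strain carries kanamycin resistance gene driven by streptokinase promoter and grows in 40 µg/ml kanamycin; loss of luminescence reflects streptokinase promoter inhibition or plain growth inhibition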
PfHsp90 set2: growth inhibition of PfHsp90-expressing yeast, primary screen, antimalarial PfHsp90 inhibitor project, S. cerevisiae, BacTiter-Glo luminescence, single point, set 2. BacTiter-Glo ATP, 48 h; yeast lacking PDR1 and PDR3 efflux regulators. inhibition, % at 9.4 µM. 310,000 tested, 0.32% active;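 active = every replicate shows inhibition above about 80%, whatever the replicate mean, limit read from the data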
tim23-1 inh: growth inhibitors of tim23-1 mutant yeast, primary screen, luminescence, uHTS. S. cerevisiae tim23-1 growth, BacTiter-Glo luminescence, 24 h. 330,000 tested, 1.3% active. inhibition, % at 20 µM. AID 463212, 2010;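 active = growth inhibition of the mutant yeast at or above 50%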;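 note: temperature-sensitive mutant grown at 25 °C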
ATG4B inhibitor: ATG4B protease inhibitors, primary screen, biochemical, fluorescence, uHTS. inhibition, % at 8.33 µM. AID 504462, 2011. ATG4B cleavage of LC3-PLA2, NBD-HPC fluorescence, 1 h. 340,000 tested, 0.51% active; in the data active = inhibition above about 40%
Target sequence (Q9Y4P1 whole entry, looked up): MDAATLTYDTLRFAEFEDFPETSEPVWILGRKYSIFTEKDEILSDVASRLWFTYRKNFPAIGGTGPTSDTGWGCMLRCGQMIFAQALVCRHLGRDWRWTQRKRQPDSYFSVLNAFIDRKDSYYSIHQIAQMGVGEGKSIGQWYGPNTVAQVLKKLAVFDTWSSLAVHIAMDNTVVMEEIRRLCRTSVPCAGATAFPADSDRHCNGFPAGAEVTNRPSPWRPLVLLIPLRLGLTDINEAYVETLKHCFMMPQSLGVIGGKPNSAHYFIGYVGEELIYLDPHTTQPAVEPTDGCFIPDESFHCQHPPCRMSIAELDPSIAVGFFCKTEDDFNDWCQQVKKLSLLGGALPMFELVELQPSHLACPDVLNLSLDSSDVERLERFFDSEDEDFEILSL
TIM10 inh: growth inhibitors of isogenic TIM10 control yeast, primary screen, counter-screen for tim10-1 yeast inhibitor project, luminescence, uHTS. S. cerevisiae TIM10 strain growth, BacTiter-Glo luminescence, 24 h. inhibition, % at 10 µM. 330,000 tested, 1.4% active. AID 463195, 2010;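 active = inhibition of 40% or more at the single tested concentration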;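 note: wild-type TIM10 isogenic control strain grown at permissive 25 °C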
tim10-1 inh: growth inhibitors of tim10-1 mutant yeast, primary screen, luminescence, uHTS; S. cerevisiae tim10-1 ts strain growth, BacTiter-Glo, 24 h; inhibition, % at 20 µM; 330,000 tested, 2.2% active; AID 463190, 2010;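 active = inhibition of at least 40%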;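 note: mutant grown at 25 °C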
Numbers stand for hits; i = inactive; nt = no result given.

SMILES	SKKanGAS inh	PfHsp90 set2	tim23-1 inh	ATG4B inhibitor	TIM10 inh	tim10-1 inh
Oc1ccc(/C=N/Nc2ccc3ccccc3c2)c(O)c1	52	i	i	i	i	i
CCOc1ncnc2c1oc1nc(CC(C)C)c3c(c12)CC(C)(C)OC3	i	i	i	i	i	i
Cc1cc(C)n(-c2nc(NCCC(C)C)c3c4c(sc3n2)COC(C)(C)C4)n1	64.5	nt	nt	i	nt	nt
COc1ccc(O)c(/C=N/NC(=O)CCC(=O)Nc2ccc(C)cc2)c1	i	i	i	i	i	i
CCOc1ccccc1-c1cc(C(=O)N/N=C/c2cccnc2)c2ccccc2n1	i	i	i	i	i	i
Cc1cc2ncn(/N=C/c3cccnc3)c2cc1C	i	i	i	i	i	i
Cc1ccc(NC(=O)COC(=O)CNC(=O)c2cccs2)cc1S(=O)(=O)N1CCOCC1	nt	i	nt	i	nt	nt
COc1ccc(CC(=O)NC(=S)NNC(=O)COc2c(C)cccc2C)cc1	97	i	i	i	i	i
Cc1ccc2nc(-c3ccccc3Cl)cc(C(=O)Nc3cc(C)on3)c2c1	i	i	i	i	i	i
O=c1cc(-c2ccccc2)nc2c(-c3ccccc3)c(C(F)(F)F)[nH]n12	56.0	nt	i	i	i	i
CCOc1ccc(Cl)cc1S(=O)(=O)n1cnc2cc(C)c(C)cc21	51.5	i	i	i	i	i
COc1ccc(-c2nn(CC(=O)Nc3ccc(Cl)c(Cl)c3)c(=O)c3ccccc23)cc1	i	i	i	i	i	i
Oc1[nH]c(=S)sc1/C=C1\C(c2ccccc2)=Nc2ccccc21	76	i	nt	99	nt	nt
CN1CCN(S(=O)(=O)c2cccc(C(=O)Nc3sc4c(c3-c3nc5ccccc5[nH]3)CCCC4)c2)CC1	i	i	i	i	i	i
CCNC(=S)Nc1ccc(Oc2ccccc2)cc1	i	i	i	i	i	i
CC(C)[C@H](NC(=O)c1c(F)cccc1F)C(=O)N1CCN(c2ccc(F)cc2)CC1	i	i	i	i	i	i
Cc1cc(C)n(-c2nc(SCC(=O)Nc3nccs3)c3c4c(sc3n2)COC(C)(C)C4)n1	57.9	i	i	i	i	i
CCCCNC(=O)NNC(=O)COc1cc(C)cc(C)c1	i	i	i	i	i	i
O=C(CSc1nc(=O)n(CCN2CCOCC2)c2c1CCCC2)Nc1ccc([N+](=O)[O-])cc1	i	i	i	i	i	i
Cc1noc(/C=C/N(C)C)c1S(=O)(=O)N1CCN(c2ccc(F)cc2)CC1	i	i	i	i	i	i
O=C(NC(=S)Nc1ccc(CN2CCOCC2)cc1)c1ccc(-c2ccc(Br)cc2)o1	i	nt	i	i	i	i
CC1CCC2=NN(C(=O)c3ccco3)C(O)(C(F)(F)F)C2C1 (stereo not given)	i	i	i	i	i	i
CCn1c(SCC(=O)Nc2nc(-c3ccc(C)cc3)cs2)nnc1-c1ccccc1O	55	i	i	i	i	i
O=C(c1ccc2c3c(cccc13)CC2)C1CCCN(Cc2ccccn2)C1 (stereo not given)	69	i	i	i	i	i
Cc1c(C)c2ccc(O)c(CN3CCN(C)CC3)c2oc1=O	i	i	i	i	i	i
SMILES	SKKanGAS inh	PfHsp90 set2	tim23-1 inh	ATG4B inhibitor	TIM10 inh	tim10-1 inh
COc1ccccc1NC(=O)Cn1c(=O)oc2ccccc21	i	i	i	i	i	i
C=CCn1c(O)c(N=NC(=S)Nc2cccc(C)c2)c2ccccc21	94.3	i	i	i	i	i
O=C(CN(c1cccc(Br)c1)S(=O)(=O)c1ccccc1)N/N=C/c1cc([N+](=O)[O-])ccc1O	119	i	i	i	i	i
CCOc1c2ccc(C(=O)NCc3ccco3)cc2nn1CC	i	i	i	i	i	i
CN(C)c1ccc(-c2cc(O)c3ncccc3c2)cc1	nt	101.2	i	i	i	i
Cc1onc(-c2ccccc2)c1C(=O)N/N=C/c1cccs1	i	i	i	i	i	i
CCOc1ccccc1N1CCN(C(=S)NCc2ccco2)CC1	i	i	i	i	i	i
COC(=O)C1(CO)NC(c2ccc(C)cc2)C2C(=O)N(c3ccccc3)C(=O)C21 (stereo not given)	i	i	i	i	i	i
Cc1cc(C)n(Cc2ccc(Cl)cc2Cl)c(=O)c1S(=O)(=O)c1ccccc1	56.7	nt	i	i	i	i
Cc1cc(C)c2nc(NNC(=O)c3ccc(S(=O)(=O)N4CCCC(C)C4)cc3)sc2c1 (stereo not given)	92	i	i	i	i	i
CCC(=O)Nc1nc2ccc3sc(C)nc3c2s1	i	i	i	i	i	i
Cc1ccc(-n2nc3c(c2NC(=O)c2c(-c4ccccc4Cl)noc2C)CSC3)cc1	i	nt	i	43	i	i
CCOc1ccc(NC(=S)Nc2cc(C)[nH]n2)cc1	i	i	i	i	i	i
COCCn1c(-c2cc(OC)c(OC)c(OC)c2)nc2oc3cc(OC)ccc3c(=O)c2c1=O	54.6	nt	i	i	i	i
Oc1ccc(/C=N/Nc2nc(N3CCCCCC3)nc(N3CCCCCC3)n2)c(O)c1	112	i	i	i	i	i
CCN(CC)c1ccc(/C=C2/SC(=O)N(C(C)C)C2=O)o1	i	86	nt	i	nt	nt
O=C(Cn1cnc2c(NCc3ccccc3)ncnc21)NCc1ccc2[nH]ccc2c1	nt	i	i	i	i	i
Cc1nc(=S)c2c([nH]1)-c1ccccc1CC21CCCCC1	100.1	i	i	i	i	i
O=C(O)c1ccc(Cl)cc1Nc1nc2cc(Cl)ccc2o1	i	i	nt	i	nt	nt
O=C(COc1ccccc1-c1ccccc1)N/N=C/c1ccc2ccccc2c1	88.2	i	nt	i	nt	nt
COc1ccc(-n2cc(CN(C)C(C)c3ccncn3)c(-c3cccc(F)c3)n2)cc1 (stereo not given)	i	nt	i	i	i	i
c1cncc(-c2ccc3ncnc(NCc4cccs4)c3c2)c1	nt	i	i	i	i	i
O=C(c1cc(-c2ccccc2)on1)N1CCN(Cc2ccc3c(c2)OCO3)CC1	i	i	i	i	i	i
O=C(Nc1nnc(-c2ccc3c(c2)CCCC3)o1)c1ccc(Cl)cc1Cl	96	105	i	i	i	i
Cn1c(-c2cc(Br)ccc2O)n[nH]c1=S	67.4	i	i	i	i	i
